Source: PubChem BioAssay
For part of these data: Potency and affinity values are given separately. Activity calls are given as the source filed them. Unless noted, the rule behind the calls is not given here.

Columns and labels:
[1] = human hepatoma cell viability loss – ATP luminescence, cytotoxicity control for P. falciparum antimalarial project, primary screen (AID 2303;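 active = inhibition above 50%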;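 note: 0% = DMSO wells and 100% = digitonin-killed cells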); details: HepG2 viability, 24-48 h, at 10 µM, stronger effect = higher value
[2] = target: L-lactate dehydrogenase (Plasmodium falciparum (isolate CDC / Honduras)) (UniProt Q27743); experiment: PfLDH activity inhibition – cell lysate, 3D7 strain, counter-screen for P. falciparum growth inhibition project (AID 2304);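 note: 0% = vehicle and 100% = reference inhibitor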; details: P. falciparum 3D7 crude extract, LDH APAD/NBT absorbance; at 2 µM; stronger effect = higher value
L-lactate dehydrogenase (Plasmodium falciparum (isolate CDC / Honduras)), sequence (Q27743 whole entry, looked up): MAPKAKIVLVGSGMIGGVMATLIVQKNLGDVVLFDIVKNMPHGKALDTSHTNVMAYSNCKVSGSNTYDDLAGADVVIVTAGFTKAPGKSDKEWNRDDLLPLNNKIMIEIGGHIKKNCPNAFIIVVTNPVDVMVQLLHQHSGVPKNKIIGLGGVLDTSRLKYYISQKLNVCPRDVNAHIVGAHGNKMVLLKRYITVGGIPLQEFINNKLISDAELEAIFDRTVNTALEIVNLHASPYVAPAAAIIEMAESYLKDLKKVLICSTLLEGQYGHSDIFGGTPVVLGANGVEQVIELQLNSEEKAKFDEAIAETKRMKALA

[3] = inhibition of 3D7 malaria parasite growth – strain 3D7 (AID 2306);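 note: 0% = DMSO wells and 100% = chloroquine plus artemisinin control wells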; details: P. falciparum 3D7 erythrocytic growth, LDH absorbance, 72 h; at 2 µM; stronger effect = higher value
[4] = target: Calcium-dependent protein kinase 1 (Plasmodium falciparum (isolate 3D7)) (UniProt P62344); experiment: PfCDPK1 kinase inhibitors, biochemical, TCAMS library (AID 1159585; cut-off not given, nearly all actives have IC50 up to about 0.98 µM;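 note: inhibitors leave more ATP so luminescence rises with inhibition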); details: recombinant PfCDPK1, Kinase-Glo ATP depletion luminescence
Calcium-dependent protein kinase 1 (Plasmodium falciparum (isolate 3D7)), sequence (P62344 whole entry, looked up): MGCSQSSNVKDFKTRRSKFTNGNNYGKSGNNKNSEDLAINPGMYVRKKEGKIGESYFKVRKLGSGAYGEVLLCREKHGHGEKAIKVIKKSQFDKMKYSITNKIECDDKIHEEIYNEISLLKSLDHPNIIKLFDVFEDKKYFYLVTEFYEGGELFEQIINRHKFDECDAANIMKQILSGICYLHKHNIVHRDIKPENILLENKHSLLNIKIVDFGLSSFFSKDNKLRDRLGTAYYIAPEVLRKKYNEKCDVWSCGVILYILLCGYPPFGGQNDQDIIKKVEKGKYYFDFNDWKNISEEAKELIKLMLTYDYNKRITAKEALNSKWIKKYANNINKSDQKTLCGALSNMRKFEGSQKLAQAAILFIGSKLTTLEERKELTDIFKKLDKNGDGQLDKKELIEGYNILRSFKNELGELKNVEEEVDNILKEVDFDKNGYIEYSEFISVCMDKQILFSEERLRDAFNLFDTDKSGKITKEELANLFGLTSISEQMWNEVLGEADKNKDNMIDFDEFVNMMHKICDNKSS

[5] = target: Plasmodium falciparum protein kinase 6 (PK6, PF3D7_1337100) (UniProt Q8IDW1); experiment: PfPK6 kinase inhibitors, biochemical, TCAMS library (AID 1159586); details: recombinant PfPK6, Kinase-Glo ATP depletion luminescence
Plasmodium falciparum protein kinase 6 (PK6, PF3D7_1337100), sequence (Q8IDW1 1-305): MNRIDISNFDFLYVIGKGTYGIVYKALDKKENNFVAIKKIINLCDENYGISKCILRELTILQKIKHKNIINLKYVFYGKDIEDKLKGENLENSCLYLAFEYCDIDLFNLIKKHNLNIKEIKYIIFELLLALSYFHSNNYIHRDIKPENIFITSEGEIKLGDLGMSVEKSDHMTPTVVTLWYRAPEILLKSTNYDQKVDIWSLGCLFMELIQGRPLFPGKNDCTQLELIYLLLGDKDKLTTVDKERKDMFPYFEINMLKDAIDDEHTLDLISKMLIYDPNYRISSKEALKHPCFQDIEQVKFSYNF

[6] = target: Protein kinase 7 (PK7), Plasmodium falciparum 3D7 (PF3D7_0213400) (UniProt Q7YTF7); experiment: inhibition of Plasmodium PK7 catalytic activity – biochemical, TCAMS antimalarial set, Kinase-Glo luminescence (AID 1159587); details: recombinant PfPK7, Kinase-Glo ATP depletion luminescence
Protein kinase 7 (PK7), Plasmodium falciparum 3D7 (PF3D7_0213400), sequence (Q7YTF7 1-343): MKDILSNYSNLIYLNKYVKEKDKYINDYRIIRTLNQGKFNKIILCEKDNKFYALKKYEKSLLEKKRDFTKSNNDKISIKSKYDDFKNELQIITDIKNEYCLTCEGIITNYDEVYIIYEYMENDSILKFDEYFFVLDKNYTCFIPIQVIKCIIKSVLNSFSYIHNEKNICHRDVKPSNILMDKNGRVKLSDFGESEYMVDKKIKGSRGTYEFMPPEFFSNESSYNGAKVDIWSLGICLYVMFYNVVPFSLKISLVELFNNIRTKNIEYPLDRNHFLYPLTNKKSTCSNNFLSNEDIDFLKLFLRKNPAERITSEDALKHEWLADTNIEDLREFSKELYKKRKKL

[7] = target: Calcium-dependent protein kinase 4 (Plasmodium falciparum (isolate 3D7)) (UniProt Q8IBS5); experiment: PfCDPK4 kinase inhibitors, biochemical, TCAMS library (AID 1159588; cut-off not given, nearly all actives have IC50 up to about 0.91 µM); details: recombinant PfCDPK4, Kinase-Glo ATP depletion luminescence
Calcium-dependent protein kinase 4 (Plasmodium falciparum (isolate 3D7)), sequence (Q8IBS5 whole entry, looked up): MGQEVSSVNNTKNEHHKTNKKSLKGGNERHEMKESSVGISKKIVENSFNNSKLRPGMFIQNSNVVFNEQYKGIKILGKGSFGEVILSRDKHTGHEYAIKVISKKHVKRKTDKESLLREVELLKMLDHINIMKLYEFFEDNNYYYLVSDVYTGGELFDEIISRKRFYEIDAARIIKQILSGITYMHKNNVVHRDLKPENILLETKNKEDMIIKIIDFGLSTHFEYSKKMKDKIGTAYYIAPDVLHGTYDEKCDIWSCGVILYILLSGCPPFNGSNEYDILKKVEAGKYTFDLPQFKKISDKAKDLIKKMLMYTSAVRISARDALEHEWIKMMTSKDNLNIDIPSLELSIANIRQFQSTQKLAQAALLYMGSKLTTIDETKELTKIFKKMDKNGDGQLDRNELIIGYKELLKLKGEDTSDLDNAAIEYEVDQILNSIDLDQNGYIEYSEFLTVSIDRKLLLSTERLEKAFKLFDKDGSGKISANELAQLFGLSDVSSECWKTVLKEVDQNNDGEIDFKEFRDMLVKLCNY

[8] = antimalarial activity against Dd2 strain (AID 2302;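 active = growth inhibition above 50% at the single 2 µM test dose, taken to imply half-maximal potency below 2 µM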;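 note: 0% = DMSO untreated growth and 100% = chloroquine plus artemisinin killed control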); details: P. falciparum Dd2 in RBCs, LDH growth readout, 72 h; at 2 µM; stronger effect = higher value

CC(=O)Nc1ccc(CN2CCc3ccc(NS(=O)(=O)c4ccc(-c5cccc(C(F)(F)F)c5)cc4)cc3CC2)s1
inactive: inhibition [1] 23% | inhibition [2] 0% | outcome [4] | outcome [5] | outcome [6] | outcome [7]
active: growth inhibition [3] 82%

O=C(Nc1cccc(-c2nn3ccccc3c2-c2ccnc(Nc3cccc(F)c3)n2)c1)C1CCCCC1
inactive: inhibition [1] 44% | inhibition [2] 3% | outcome [4] | outcome [5] | outcome [6] | outcome [7]
active: growth inhibition [3] 85%

COc1cc(OC)cc(C(=O)Nc2nc(-c3ccc(NC(=O)c4ccccc4)cc3)cs2)c1
active: growth inhibition [3] 88%
inactive: inhibition [1] 16% | inhibition [2] -1% | outcome [4] | outcome [5] | outcome [6] | outcome [7]

N=C(N)c1nc2ccccc2s1
active: growth inhibition [3] 87%
inactive: inhibition [1] 1% | inhibition [2] -1% | outcome [4] | outcome [5] | outcome [6] | outcome [7]

C[C@@H]1CN(c2ccc3[nH]cc(Sc4ccc(-c5cccs5)cc4)c3c2)C[C@H](C)N1
inactive: inhibition [1] 29% | inhibition [2] -4% | outcome [4] | outcome [5] | outcome [6] | outcome [7]
active: growth inhibition [3] 89%

CN(C)Cc1ccc(CNC2CCN(Cc3ccccc3Cl)CC2)cc1
active: growth inhibition [3] 82%
inactive: inhibition [1] 23% | inhibition [2] -3% | outcome [4] | outcome [5] | outcome [6] | outcome [7]

N#Cc1cc(N(CCCOc2cccc(OC(F)(F)F)c2)Cc2ccccc2C(F)(F)F)ccc1C(F)(F)F
active: growth inhibition [3] 94%
inactive: inhibition [1] 2% | inhibition [2] 0% | outcome [4] | outcome [5] | outcome [6] | outcome [7]

CC(Sc1n[nH]c(-c2ccccc2Br)n1)C(=O)Nc1ccc(F)cc1 (stereo not drawn)
active: growth inhibition [3] 90%
inactive: inhibition [1] -7% | inhibition [2] 1% | outcome [4] | outcome [5] | outcome [6] | outcome [7]

COc1ccc(CCN2CC[C@H](CNc3nc(-c4ccccc4)nc4ccccc34)C2)cc1S(N)(=O)=O
inactive: inhibition [2] -4% | outcome [4] | outcome [5] | outcome [6] | outcome [7]
active: inhibition [1] 54% | growth inhibition [3] 85%

CCCN1CCN(CCNc2c3ccccc3nc3ccccc23)CC1
inactive: inhibition [1] 13% | inhibition [2] 3% | outcome [4] | outcome [5] | outcome [6] | outcome [7]
active: growth inhibition [3] 88%

CC(C)CNC(=O)c1ccc(-c2cccc(CN3CCC(N4CCCC4)CC3)c2)nc1
active: growth inhibition [3] 81%
inactive: inhibition [1] 4% | inhibition [2] -3% | outcome [4] | outcome [5] | outcome [6] | outcome [7]

COc1ccc(CN2CCN(CC(=O)Nc3cc(Cl)ccc3-n3cncn3)CC2)cc1F
active: growth inhibition [3] 93%
inactive: inhibition [1] 0% | inhibition [2] -1% | outcome [4] | outcome [5] | outcome [6] | outcome [7]

Cn1cccc1C(=O)Nc1cccc(-c2nn3ccccc3c2-c2ccnc(Nc3ccc4c(c3)OCCO4)n2)c1
inactive: growth inhibition [8] 27% | inhibition [1] 12% | inhibition [2] 4% | outcome [4] | outcome [5] | outcome [6]
active: growth inhibition [3] 95%

NS(=O)(=O)c1cccc(N=Cc2c(O)[nH]c3ccc(S(=O)(=O)Cc4c(Cl)cccc4Cl)cc23)c1
inactive: inhibition [1] 1% | inhibition [2] 4% | outcome [4] | outcome [5] | outcome [6]
active: growth inhibition [8] 99% | growth inhibition [3] 92%

Clc1cccc(C=NNc2ccnc3cc(Cl)ccc23)c1
inactive: inhibition [2] -4% | outcome [4] | outcome [5] | outcome [6] | outcome [7]

Cc1[nH]nc2ccc(-c3cc(OC[C@@H](N)Cc4ccccc4)cnc3-c3cc4ccccc4s3)cc12
inactive: inhibition [1] 41% | inhibition [2] -3% | outcome [4] | outcome [5] | outcome [6]
active: growth inhibition [8] 68% | growth inhibition [3] 99%

Cc1nc2ccccc2n1C1C[C@H]2CC[C@@H](C1)N2CCC1(c2ccccc2)CCN(C(=O)Nc2ccc(C(F)(F)F)cc2)CC1 (stereo partly drawn)
inactive: inhibition [2] -2% | outcome [4] | outcome [5] | outcome [6] | outcome [7]

O=c1c2cccnc2sn1-c1ccccc1
inactive: inhibition [2] 0% | outcome [4] | outcome [5] | outcome [6] | outcome [7]

N=C1SC(=Cc2cn[nH]c2-c2ccc(F)cc2)C(=O)N1c1nccs1
inactive: inhibition [1] 28% | inhibition [2] -3% | outcome [4] | outcome [5] | outcome [6] | outcome [7]
active: growth inhibition [3] 91%

CCS(=O)(=O)c1ccc(/C(=N/OC)c2ccc[nH]2)cc1
inactive: inhibition [1] -6% | inhibition [2] -2% | outcome [4] | outcome [5] | outcome [6] | outcome [7]
active: growth inhibition [3] 85%

CCNC(=O)Nc1ccc(N(C)c2ccnc(Nc3ccc(CS(C)(=O)=O)cc3)n2)cc1
inactive: inhibition [1] -5% | inhibition [2] 2% | outcome [4] | outcome [6] | outcome [7]
active: growth inhibition [8] 99% | growth inhibition [3] 101%

CC(C)C(=O)NC(NC(=S)Nc1ccc(Br)cc1)C(Cl)(Cl)Cl (stereo not drawn)
active: growth inhibition [3] 93%
inactive: inhibition [1] -5% | inhibition [2] 3% | outcome [4] | outcome [5] | outcome [6] | outcome [7]

CCN(CC)CCCC(C)Nc1nc(C=Cc2ccc(Br)cc2)nc2cc(Cl)ccc12 (stereo not drawn)
inactive: inhibition [2] -6% | outcome [4] | outcome [5] | outcome [6] | outcome [7]
